High-throughput results: PubChem BioAssay, University of Kansas High Throughput Screening Laboratory
mHTT-CaM PPI inh = disrupts binding of mutant huntingtin to calmodulin | AlphaScreen His-mHTT/GST-CaM binding, luminescence | inhibition, % at 15 µM | P42858 | hit rate 3.6% among 190,000;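 further: 0% = both proteins with DMSO and 100% = one protein alone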
Pf apPOL block = Pf-apPOL DNA polymerase inhibition; hit rate 0.25% among 210,000; inhibition, % at 10 µM; Recombinant Pf-apPOL, molecular beacon fluorescence, 1.5 h
* = called active by the depositor; ! = repeats disagree. Only some compounds are listed: those with a hit (about 3.5% of all), similar ones and a draw of the others. No stated cut-off is given here; in the data, active means inhibition above about 50%; inactive means the rest.

What do the screens show for `O=C(Nc1ccccn1)c1cc(Br)ccc1Cl`?
mHTT-CaM PPI inh: 3; Pf apPOL block: 3

Results for CCN1C(=O)C(CC(=O)NC2CCCCCC2)Sc2ncccc21 (stereo not given) ?
mHTT-CaM PPI inh: -9; Pf apPOL block: 0

How did CN(C)CCCNC(=O)c1ccc(/C=N/O)[n+](C)c1 do in these assays?
mHTT-CaM PPI inh: inactive; Pf apPOL block: 1

How did COc1ccccc1NC(=O)c1c(NC(=O)Cc2ccccc2)sc2c1CCC2 do in these assays?
mHTT-CaM PPI inh: -2; Pf apPOL block: -4

How did CC1CCCC(C)N1C(=O)C1C2CCC(O2)C1C(=O)O (stereo not given) do in these assays?
mHTT-CaM PPI inh: -2; Pf apPOL block: -10

What do the screens show for `O=c1c(-c2ccccc2)c(O)nc2ccccn12`?
Pf apPOL block: -1

Results for CCC(C)(C)C(=O)N1CCC(CCOc2ccccc2)CC1 ?
mHTT-CaM PPI inh: -35; Pf apPOL block: -7

Results for Cc1ccc(C(NC(=O)C(C)C)c2ccc3cccnc3c2O)cc1 (stereo not given) ?
mHTT-CaM PPI inh: 100*; Pf apPOL block: 2

Results for O=Cc1cc(OCc2ccccc2)ccc1O ?
mHTT-CaM PPI inh: 76*; Pf apPOL block: -3

What do the screens show for `Cc1cc(Oc2ccc([N+](=O)[O-])cc2)nc(-n2nc(C)cc2C)n1`?
mHTT-CaM PPI inh: 4; Pf apPOL block: 2

What do the screens show for `COc1ccc(C(=O)N2CCN(C(=O)c3ccco3)CC2)cc1`?
mHTT-CaM PPI inh: 1; Pf apPOL block: -5

What do the screens show for `Cc1ccc(C)n1-c1ccc(C(=O)O)cc1O`?
mHTT-CaM PPI inh: 12; Pf apPOL block: -1

What do the screens show for `CC(C)N1CCc2c(sc(N)c2C(N)=O)C1`?
mHTT-CaM PPI inh: 7; Pf apPOL block: -24

What do the screens show for `Cc1cccc(N2C(=O)NC(=O)/C(=C\c3cn(CC(=O)N4CCOCC4)c4ccccc34)C2=O)c1`?
mHTT-CaM PPI inh: -2; Pf apPOL block: -5

How did Cc1cc(NC(=O)c2ccc([N+](=O)[O-])cc2)cc(C)c1O do in these assays?
mHTT-CaM PPI inh: 7; Pf apPOL block: -2

How did COc1cc(C2CC(c3ccc(Cl)cc3)Nc3ncnn32)cc(OC)c1OC (stereo not given) do in these assays?
mHTT-CaM PPI inh: 30; Pf apPOL block: -8

Results for CCc1[nH]nc(-c2cccc(OC)c2)c1NC(=O)C1CCCC1 ?
mHTT-CaM PPI inh: 18; Pf apPOL block: 3

What do the screens show for `O=C(NCc1ccccc1)N1CCCC2(C1)Nc1ccccc1NC2=NC1CCCC1` (stereo not given)?
mHTT-CaM PPI inh: 100*; Pf apPOL block: -6

What do the screens show for `CCn1c2c(c3ccccc31)CN(C(=O)c1ccc(C#N)cc1)CC2`?
mHTT-CaM PPI inh: 54*; Pf apPOL block: -4

Results for CC1CC(O)(/C=C/C2(O)CCCCC2)C(C)CN1C (stereo not given) ?
mHTT-CaM PPI inh: -2

What do the screens show for `Cc1c(Cl)cccc1NC(=O)Cn1ccc2c(=O)[nH]ccc21`?
mHTT-CaM PPI inh: 15; Pf apPOL block: 14

What do the screens show for `Cc1ccc(F)cc1S(=O)(=O)N1CCC2(C1)C(=O)Nc1ccccc12` (stereo not given)?
mHTT-CaM PPI inh: 8; Pf apPOL block: 1

How did O=C(NCc1ccc(F)cc1)c1ccc(NC(=O)N2CC3CCCN3c3ccccc32)cc1 (stereo not given) do in these assays?
mHTT-CaM PPI inh: 54*; Pf apPOL block: -1

How did CCCOc1ccc(C(Nc2ccccn2)c2ccc3cccnc3c2O)cc1 (stereo not given) do in these assays?
mHTT-CaM PPI inh: 97*; Pf apPOL block: -7

What do the screens show for `COCCNC(=O)N1CCC(c2noc(N)c2C(C)C)CC1`?
mHTT-CaM PPI inh: -5; Pf apPOL block: -3

How did O=C(Nc1cc(Cl)cc(Cl)c1)c1ccc(F)c(S(=O)(=O)NCc2ccccc2)c1 do in these assays?
mHTT-CaM PPI inh: 0; Pf apPOL block: 28

What do the screens show for `COc1cc(/C=C2\C(=O)ON=C2C)cc(Br)c1OCc1ccccc1F`?
mHTT-CaM PPI inh: 64*; Pf apPOL block: -4

How did O=C(NCCCN1CCCC1)c1cc2n(n1)CCCN(Cc1ccc(Cl)cc1)C2=O do in these assays?
mHTT-CaM PPI inh: 52*; Pf apPOL block: -5

Results for O=C(Cc1ccccc1)Nc1ccc(N2CCN(C(=O)C3CC3)CC2)nc1 ?
mHTT-CaM PPI inh: -1; Pf apPOL block: 2

How did Cc1cccc(C(=O)N2CCCC2c2cc(C)on2)c1 (stereo not given) do in these assays?
mHTT-CaM PPI inh: -6; Pf apPOL block: 1

Results for Cc1cccc(OCC(=O)N2CCc3c(c(-c4nc(-c5ccc(F)cc5)no4)nn3C)C2)c1 ?
mHTT-CaM PPI inh: -2; Pf apPOL block: -7

How did Cc1c(Cl)cccc1NC(=O)c1cc(S(=O)(=O)N2CCc3ccccc32)ccc1F do in these assays?
mHTT-CaM PPI inh: -24; Pf apPOL block: -1

What do the screens show for `Cc1cccc(C2=NN(c3ccccc3)[C@H](CO)[C@H]2C)c1`?
mHTT-CaM PPI inh: -5; Pf apPOL block: -4

Results for COc1ccc(-c2c3c(=O)n(C)c(=O)n(C)c3cn2-c2ccccc2)cc1 ?
mHTT-CaM PPI inh: 5; Pf apPOL block: 43

Results for CN(C)CCn1c2c(c3ccccc31)CCCn1nnnc1-2 ?
mHTT-CaM PPI inh: 56*; Pf apPOL block: -12

Results for CCOc1cc(C(Nc2ccccn2)c2ccc3cccnc3c2O)ccc1OC (stereo not given) ?
mHTT-CaM PPI inh: 100*; Pf apPOL block: -6

How did Cc1cc(C(=O)N2CCC(c3nnc(-c4ccc(F)cc4)o3)CC2)c(C)o1 do in these assays?
mHTT-CaM PPI inh: 100*; Pf apPOL block: -5

How did N#C/C(=C\c1c[nH]c2ccccc12)C(=O)Nc1cc([N+](=O)[O-])ccc1Cl do in these assays?
mHTT-CaM PPI inh: 7; Pf apPOL block: -4

How did CCOc1ccc(C(=O)Nc2ccc3oc(-c4ccc(OC)cc4)nc3c2)cc1[N+](=O)[O-] do in these assays?
mHTT-CaM PPI inh: -1; Pf apPOL block: -2

What do the screens show for `CCOc1ccc(NC(=O)N2CCCC2c2cccc(F)c2)cc1` (stereo not given)?
mHTT-CaM PPI inh: -8; Pf apPOL block: -4

What do the screens show for `CCCn1c(=N)c(C(=O)NC(C)c2ccccc2)cc2c(=O)n3cccc(C)c3nc21` (stereo not given)?
mHTT-CaM PPI inh: 6; Pf apPOL block: 1

What do the screens show for `NNc1ccc2c(Cl)cc(Cl)c(O)c2n1`?
mHTT-CaM PPI inh: 100*; Pf apPOL block: -5

Results for COCCCNC(=O)c1ccc(CS(=O)(=O)Cc2ccccc2Cl)o1 ?
mHTT-CaM PPI inh: 3; Pf apPOL block: -20

What do the screens show for `O=C(O)c1ccc([N+](=O)[O-])c2c1NCC1CC=CC21` (stereo not given)?
mHTT-CaM PPI inh: 9; Pf apPOL block: 2

Results for Cc1cccc(NC(=O)C2CCN(c3ncc(-c4ccccc4)cn3)CC2)c1 ?
mHTT-CaM PPI inh: -8; Pf apPOL block: 1

Results for CCCc1ccc(Oc2c(-c3ccc(O)cc3O)n[nH]c2C)cc1 ?
mHTT-CaM PPI inh: 80*; Pf apPOL block: -3

How did Nc1ccc2c(c1)/C(=C/c1ccccc1)c1ccccc1-2 do in these assays?
mHTT-CaM PPI inh: 100*; Pf apPOL block: -1

How did COc1ccc(N2COc3ccc4c(c3C2)OC(=Cc2ccc(OC)c(OC)c2)C4=O)cc1 do in these assays?
mHTT-CaM PPI inh: 31; Pf apPOL block: 5

What do the screens show for `O=C(c1ccc(Br)cc1)N(Cc1ccc(F)cc1)C1CCS(=O)(=O)C1` (stereo not given)?
mHTT-CaM PPI inh: -4; Pf apPOL block: -6

Results for COc1ccc(OC)c(C=C2Oc3c(CN4CCN(C)CC4)c(O)cc(C)c3C2=O)c1 ?
mHTT-CaM PPI inh: -2; Pf apPOL block: -3

Results for CC1CCCN(S(=O)(=O)c2ccc3[nH]c4c(c3c2)CCCC4)C1 (stereo not given) ?
mHTT-CaM PPI inh: 63*; Pf apPOL block: 0

What do the screens show for `N#C/C(=C\c1cn(Cc2ccc(Cl)cc2)c2ccccc12)c1nn(CCO)c(N)c1C#N`?
mHTT-CaM PPI inh: 69*; Pf apPOL block: -2

How did COc1ccc(-c2cc(C(F)(F)F)n3nc(C(=O)O)c(Cl)c3n2)cc1OC do in these assays?
mHTT-CaM PPI inh: 83*; Pf apPOL block: 2

What do the screens show for `COc1ccc(N=C2SC(C(=O)O)CC(=O)N2Cc2ccc(F)cc2)cc1` (stereo not given)?
mHTT-CaM PPI inh: -4; Pf apPOL block: 3
